Laboratory results published in PubChem BioAssay (NCI).
About 83,000 compounds went through this panel and 20% of them were active in at least one assay; those are over-represented in the sample as a whole.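 Single-dose data. Exposure time 48 hours. Values below 10 considered active.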 Calls of active or inactive are those of the source.

Columns and labels:
Test in all cases: NCI-60 one-dose screen, 48 h (100 = growth as untreated, 0 = no growth, -100 = all killed)
Settings in all cases: 10 µM unless noted
[1] = system: DU-145 prostate
[2] = system: K-562 leukemia
[3] = system: MALME-3M melanoma
[4] = system: MDA-MB-231 breast
[5] = system: RXF 393 renal
[6] = system: SF-268 CNS
[7] = system: SF-295 CNS
[8] = system: SF-539 CNS
[9] = system: UACC-257 melanoma
[10] = system: M14 melanoma

Measured: growth

COc1ccc(-c2cnc(NC(=O)CCCCCCNC(=O)C(O)(O)C(F)(F)F)s2)cc1
active: [1] -8.16% | [5] -48% | [6] 2% | [7] -44.2%
inactive: [2] 14.4% | [3] 11% | [4] 17% | [8] 12% | [9] 18.3% | [10] 14.4%

Brc1ccc(-c2cc(-c3ccc4c(c3)OC=CO4)n[nH]2)s1
inactive: [1] 99.1% | [2] 31.5% | [3] 70.3% | [4] 90.8% | [5] 101% | [6] 89% | [7] 82.6% | [8] 85.2% | [9] 90.7% | [10] 75.3%

O=C(CN1CCN(c2cc(=O)[nH]c3ccc(F)cc23)CC1)N(c1ccccc1)c1ccccc1
inactive: [1] 107% | [2] 94.9% | [3] 100% | [4] 98.1% | [5] 103% | [6] 99.8% | [7] 107% | [8] 101% | [9] 106% | [10] 105%

C[C@@H]1OCC2(CCN(c3cnc(C(=O)Nc4cc(F)cc5cccnc45)cn3)CC2)[C@@H]1N
inactive: [1] 77% | [3] 53.1% | [4] 38.9% | [5] 65.4% | [6] 78.9% | [7] 90.8% | [8] 71.7% | [9] 102% | [10] 81.5%
active: [2] 8.84%

C#CCOc1cccc(/C(N)=N/C(N)=N/c2nc3ccccc3s2)c1
inactive: [1] 97.4% | [2] 82.2% | [3] 111% | [4] 81.9% | [5] 116% | [6] 100% | [7] 31.2% | [8] 105% | [9] 107% | [10] 95.8%

CN1CCN(c2ccc(C(=O)/C=C/c3cc(F)cc(C(F)(F)F)c3)cc2)CC1
inactive: [1] 49.6% | [2] 11.1% | [3] 91.7% | [4] 72.9% | [5] 70.5% | [6] 82.8% | [7] 88.6% | [8] 59.5% | [9] 91.1% | [10] 92.2%

COc1ccc(C2C(C#N)=C(/N=C/c3ccc(Cl)cc3)Oc3c2sc2c(C)cccc32)cc1 (stereo not given)
active: [2] 9.73% | [5] -5.77% | [7] 8.79% | [8] 1.34% | [10] 0.955%
inactive: [1] 26.1% | [3] 50.2% | [4] 33.9% | [6] 52.9% | [9] 70.9%

Cc1ccc2c(n1)C(=O)C(Cl)=C(Nc1cccc(C(F)(F)F)c1)C2=O
inactive: [1] 98.7% | [4] 54.7% | [6] 100% | [7] 110% | [8] 106% | [10] 80.4%
active: [2] 3.08% | [3] -5.42% | [5] -1.18% | [9] -4.17%

O=c1nc(Nc2ccc([N+](=O)[O-])cc2O)sc2ccccc12
active: [5] 7.31% | [7] -34.2% | [8] -36.5%
inactive: [1] 25.1% | [2] 12.9% | [3] 30.7% | [4] 51.8% | [6] 59.4% | [9] 65% | [10] 17.5%

C#CCN(C)CCCOc1ccc(NC(=O)CCCCCCC(=O)NO)cc1Cl
inactive: [1] 26.3% | [2] 18.5% | [3] 21.1% | [4] 16.3% | [6] 39.3% | [8] 20.3% | [9] 25.6% | [10] 23%
active: [5] -44.3% | [7] 7.83%

Cn1c(SCC(=O)c2ccc(F)cc2)nc2ccccc2c1=O
inactive: [1] 98% | [2] 76.4% | [3] 109% | [4] 91.7% | [5] 108% | [6] 99% | [7] 97.9% | [8] 98.2% | [9] 107% | [10] 95.8%

CC(O)c1cccc(/C(N)=N/C(N)=N/c2nc3ccccc3s2)c1 (stereo not given)
inactive: [1] 96.8% | [2] 72% | [3] 97% | [4] 94.9% | [5] 104% | [6] 94.3% | [7] 86.7% | [8] 96.8% | [9] 103% | [10] 94.4%

O=C(N/N=C\c1ccc(F)cc1)c1ccc2nc(-c3ccc(Br)cc3)[nH]c2c1
active: [1] -22.1% | [3] -49.9% | [5] -12.3%
inactive: [2] 19.9% | [4] 60.6% | [6] 44.8% | [7] 39.4% | [8] 10.9% | [9] 74.5% | [10] 18.8%

O=S(=O)(Oc1ccc(-c2cn3ccoc3n2)cc1)c1cccc(C(F)(F)F)c1
inactive: [1] 101% | [2] 101% | [3] 98.6% | [4] 102% | [5] 98.2% | [6] 102% | [7] 90.4% | [8] 94.3% | [9] 101% | [10] 105%

CS(=O)(=O)c1nccc(-c2c(-c3cccc(OCc4ccc(Cl)c(C(F)(F)F)c4)c3)nc3sccn23)n1
inactive: [2] 14.2% | [3] 88.3% | [4] 84.4% | [5] 78% | [6] 104% | [7] 95% | [8] 93.3% | [9] 66.9% | [10] 72.9%
active: [1] -25%

O=C(CCCCCCNC(=O)C(O)(O)C(F)(F)F)Nc1ncc(-c2ccc(Br)cc2)s1
active: [1] 3.81% | [5] -52.8% | [6] 1.89% | [7] -29.3% | [9] 9.48% | [10] 8.94%
inactive: [2] 11.8% | [3] 19.9% | [4] 19.7% | [8] 12.1%

Clc1ccc2[nH]cc(-c3nn4cc(-c5cccnc5)nc4s3)c2c1
inactive: [1] 107% | [2] 94.7% | [3] 90.6% | [4] 71.7% | [5] 113% | [6] 107% | [7] 96.7% | [8] 95.6% | [9] 109% | [10] 99.2%

O=C(Nc1ccc(N=Cc2c(O)[nH]c3ccccc23)cc1)Nc1ccc(S(=O)(=O)Nc2ncccn2)cc1
inactive: [1] 110% | [2] 98% | [3] 112% | [4] 107% | [5] 122% | [6] 109% | [7] 101% | [8] 105% | [9] 103% | [10] 104%

N#Cc1cccc(-c2cc(-c3ccc4c(c3)OCCO4)[nH]n2)c1
active: [10] 7.59%
inactive: [1] 34.7% | [2] 13.6% | [3] 36.1% | [4] 42% | [5] 32.4% | [6] 61% | [7] 27.1% | [8] 25% | [9] 71.1%

CC(C)(C)c1cc(NC(=O)Nc2ccc(-c3cn4c5c(sc4n3)CCc3cn(CCCN4CCCCC4)cc3-5)cc2)no1
active: [1] -96.4% | [2] 3.01% | [3] -79.1% | [4] -77.3% | [5] -71.6% | [6] -58.2% | [7] -53.6% | [8] -92.1% | [10] -93.6%
inactive: [9] 51.3%

Cc1csc(/N=C(N)/N=C(\N)c2cccs2)n1
inactive: [1] 110% | [2] 95.7% | [3] 102% | [4] 99.5% | [5] 106% | [6] 103% | [7] 113% | [8] 99.1% | [9] 104% | [10] 99.1%

Cc1ccccc1NC(=O)Nc1nc2ccc([N+](=O)[O-])cc2s1
active: [2] 5.43% | [3] -6.54% | [7] 6.9% | [9] -1.96%
inactive: [1] 20.3% | [4] 17.6% | [5] 12.1% | [6] 18.6% | [8] 13.6% | [10] 19.9%

CC(=O)N(O)CCCCCNC(=O)CCC(=O)N(O)CCCCCNC(=O)CCC(=O)N(O)CCCCCN(CCCCCCCCCC[P+](c1ccccc1)(c1ccccc1)c1ccccc1)CCCCCCCCCC[P+](c1ccccc1)(c1ccccc1)c1ccccc1
inactive: [1] 14.9% | [4] 16.4% | [6] 16.2% | [7] 12.7% | [10] 11%
active: [2] 9.98% | [3] -17.4% | [5] -9.88% | [8] -8.94% | [9] -10.9%

OCC(Nc1ncnc2ccc(-c3cnc4cnccn34)cc12)c1ccccc1 (stereo not given)
inactive: [1] 47.4% | [2] 60.2% | [3] 81.5% | [4] 83.2% | [5] 65.4% | [6] 75.9% | [7] 64.7% | [8] 79% | [9] 80.7% | [10] 93.3%

CCOC(=O)c1cccnc1Nc1ccc(NC(=O)Nc2ccc(Cl)c(C(F)(F)F)c2)cc1
inactive: [1] 32.6% | [2] 13.4% | [3] 51.4% | [4] 95.8% | [5] 93.7% | [6] 73.5% | [8] 75.6% | [9] 58% | [10] 42.7%
active: [7] 9.85%

CC/C(=C(/c1ccc(Cl)cc1)c1ccc(OCCN)cc1)c1ccccc1
inactive: [1] 82.7% | [2] 19.7% | [3] 94.8% | [4] 86.6% | [5] 92.8% | [6] 103% | [7] 107% | [8] 98.6% | [9] 106% | [10] 88.7%

O=C(CCl)Nc1ccc(NC(=O)c2cc(Cl)ccc2O)c(Cl)c1
inactive: [1] 95.2% | [2] 32.8% | [3] 81.8% | [4] 87.6% | [5] 87.4% | [6] 85% | [7] 83.6% | [8] 73.1% | [9] 89.9% | [10] 76.6%
